According to the supplement of paper PMC6555819:

How the values were obtained:
Test in all cases: PBM binding z-score (relative to random genomic background probes); higher = stronger binding; sequences stand for … in GC…GCGATTGACAGCGTAGAATGAAGG
[1] = system: PPARg:RXRa DBDmut IVT, anti-RXR (DBD mutation: RXRa K156A/R161A, NR concentration 270 nM, RXRa partner concentration 90 nM)
Summary of the method: (§1)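 Random background probes are the reference for binding z-scores. These scores derive from regression-normalized fluorescence on custom Agilent 4×180K protein-binding microarrays incubated 1 h with ligand-free nuclear receptor dimers. Binding was detected with antibodies against each partner (one per run).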

[2] = system: PPARg:RXRa IVT, anti-PPARg (NR concentration 270 nM, RXRa partner concentration 90 nM)
Summary of the method: as §1

[3] = system: PPARg DBDmut:RXRa IVT, anti-PPARg (DBD mutation: PPARg1 K132A/R137A, NR concentration 270 nM, RXRa partner concentration 90 nM)
Summary of the method: as §1

[4] = system: PPARg DBDmut IVT, anti-PPARg (DBD mutation: PPARg1 K132A/R137A, NR concentration 270 nM)
Summary of the method: as §1

[5] = system: PPARg homodimer (NR concentration 180 nM)
Summary of the method: as §1

[6] = system: PXR:RXRa (NR concentration 270 nM, RXRa partner concentration 90 nM)
Summary of the method: as §1

[7] = system: PXR homodimer (NR concentration 270 nM)
Summary of the method: as §1

[8] = system: RARa:RXR (NR concentration 270 nM, RXRa partner concentration 90 nM)
Summary of the method: as §1

[9] = system: RARa homodimer (NR concentration 270 nM)
Summary of the method: as §1

[10] = system: RARb:RXRa (NR concentration 270 nM, RXRa partner concentration 90 nM)
Summary of the method: as §1

Row | Sequence | PBM binding z-score [1] | PBM binding z-score [2] | PBM binding z-score [3] | PBM binding z-score [4] | PBM binding z-score [5] | PBM binding z-score [6] | PBM binding z-score [7] | PBM binding z-score [8] | PBM binding z-score [9] | PBM binding z-score [10]
1 | TCATATAGGTAGATGCTAGGTGAAAGTCCGATCT | 2.54 | 0.996 | 0.387 | 0.246 | 0.348 | 0.415 | 0.366 | 0.657 | 0.534 | 0.174
2 | GTACCAAGGTGAATAGGTGGTTGATGAGTAGGCG | 1.79 | 1.93 | 0.268 | -0.307 | 0.741 | -0.428 | 0.469 | -0.021 | 0.656 | 1.21
3 | TCGAGTAGGTTAGGAGCATTCAGAATGGCGTCGA | 1.4 | 0.397 | -0.907 | -1.2 | -0.371 | -0.392 | -0.58 | -0.181 | -0.978 | 0.0424
4 | TCATATAGGTAAGACAGGTGAAAGTCGGCATCTA | 3.27 | 2.39 | 0.585 | 1.03 | 0.477 | 0.625 | 0.645 | 0.925 | 1.31 | 0.61
5 | ATCGAAAGGTCGAGGTGAGTGTAGAGAAAGGGAA | 0.382 | 2.47 | 0.918 | -0.292 | 2.56 | 3.28 | 0.73 | 3.41 | 1.1 | 3.97
6 | GCTCGGAGCACAAGGTCAGAGCTTTGTCCGTAGA | 0.516 | 0.181 | -1.55 | -1.25 | 0.0109 | 1.7 | -0.525 | 1.75 | -1.06 | 2.63
7 | TCAGACAGGTGAAGGTAACTAAGGTACGCAGTCG | 2.56 | 1.27 | 0.501 | 0.42 | 0.309 | 0.646 | 0.152 | 1.22 | 0.362 | 1.24
8 | CAAACTAGGCCACAGAGGTCAAAGTCCGTGCGTA | 7.36 | 7.37 | 2.08 | 0.00435 | 3.3 | 5.81 | 4.73 | 6.18 | 0.998 | 4.29
9 | ATCTGTAGGTAAGACTCAGTTCAGTGAAGAACGC | 1.14 | 0.619 | 1.11 | 1.11 | 0.0779 | 1.18 | 1.28 | 0.421 | 0.498 | 0.161
10 | TCTGCTAGGTCAGTTGGTCAGCGAACGAGCTGCC | 2.76 | 3.21 | -0.0304 | 0.518 | 0.0639 | 0.0473 | -0.82 | 0.461 | -1.14 | 3.55
11 | TCTGCTAGGTCAACGATGGACAGCTAATCTGCTA | 3.88 | 4.29 | 1.56 | 0.358 | 1.08 | 1.32 | -0.751 | 2.01 | -0.131 | 3.97
12 | TAGCCTACGTCATGGGCCAGTATACCACGCGAAC | -0.818 | -0.288 | -0.41 | -0.97 | -0.836 | -0.57 | -0.465 | -0.541 | -1.11 | -0.332
13 | CCTCGGAGGACAGAAGGTCCGAGCTGTCCGCTTT | -0.468 | -1.02 | -0.692 | -1.96 | -0.27 | -0.746 | -0.803 | -0.601 | -1.06 | 0.0749
14 | TCGTATAGGTAATACAGGTGAAAGTCGGCATCTA | 2.32 | 2.24 | 0.787 | 1.03 | 0.975 | 0.742 | 0.293 | 0.746 | 1.16 | 0.691
15 | CAAACTAGGTCATGAAAGGTCAAAGTCGAATGAC | 8.27 | 8.84 | 5.43 | 7.62 | 9.18 | 7.23 | 2.71 | 7.33 | 4.32 | 5.36
16 | TCTGCTAGGTCAACGATGGTCAGCCAATCTGCTA | 4.18 | 4.29 | 0.0146 | -0.247 | 1.87 | 1.6 | -0.979 | 2.02 | -0.83 | 4.26
17 | TCTATTAGTTGAAGGGCAACCAACGAGTCCGTTT | 2.05 | 0.417 | 0.246 | 1.16 | 0.593 | 0.786 | 0.837 | 0.718 | 1.55 | 1.46
18 | GCGTATAGGTAATACAAGGTGAAAGTCCGATTGT | 1.36 | 1.33 | 0.339 | -0.802 | 0.129 | 0.699 | -0.0902 | 1.12 | 0.521 | 0.576
19 | TCGAGTAGGTTAGTCGGAGCATTCAGCCAACATA | 2.04 | 1.68 | -0.361 | -0.571 | 0.0245 | -0.452 | -0.761 | -0.167 | -0.593 | -0.208
20 | AACACAGGGTCACTAGGCCAGAGTAGGTACGAAT | 3.35 | 5.16 | 3.43 | 0.694 | 5.13 | 3.16 | 0.347 | 4.14 | 0.685 | 4.19
21 | GGAACGAGGGCAAGTTCATAGCAGAGTTTGATGG | 4.12 | 3.14 | -0.982 | -0.116 | 0.648 | 3.66 | 5.88 | 1.72 | -0.259 | 3.37
22 | ATCTAAAGGTCGACGAGGTGAGTATACACCGTTT | 0.916 | 2.35 | 0.97 | 0.877 | 1.81 | 3.26 | 0.284 | 3.76 | 1.29 | 3.91
23 | TCATATTGGTAAATGCTAGGTGAAAGTCCGATCT | 2.35 | 0.751 | 1.11 | 1.6 | 1.32 | 0.588 | 0.616 | 0.882 | 1.3 | 0.404
24 | ACTAGCTGGTCAGCTGAGGTCACACACAATTCGG | 0.832 | 1.83 | 0.106 | -0.428 | 2.22 | 5.58 | 1.11 | 4.93 | 0.527 | 3.69
